Source: PubChem
PHOSPHO1 block = inhibitors of human PHOSPHO1 phosphatase | Q8TCT1 | recombinant PHOSPHO1, absorbance phosphatase assay | inhibition, % at 13.3 µM | 290,000 compounds, 1.1% hits | AID 1565; in the data active = inhibition above about 60%
Rtt109 Vps75 = blocks Candida albicans Rtt109/Vps75 acetyltransferase activity | Q5AAJ8 | purified Rtt109/Vps75, ThioGlo CoA-SH fluorescence, 4 h | inhibition, % at 34.9 µM | 330,000 compounds, 0.16% hits;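 active = inhibition of at least 50% in every replicate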
Target sequence (Q5AAJ8 whole entry, looked up): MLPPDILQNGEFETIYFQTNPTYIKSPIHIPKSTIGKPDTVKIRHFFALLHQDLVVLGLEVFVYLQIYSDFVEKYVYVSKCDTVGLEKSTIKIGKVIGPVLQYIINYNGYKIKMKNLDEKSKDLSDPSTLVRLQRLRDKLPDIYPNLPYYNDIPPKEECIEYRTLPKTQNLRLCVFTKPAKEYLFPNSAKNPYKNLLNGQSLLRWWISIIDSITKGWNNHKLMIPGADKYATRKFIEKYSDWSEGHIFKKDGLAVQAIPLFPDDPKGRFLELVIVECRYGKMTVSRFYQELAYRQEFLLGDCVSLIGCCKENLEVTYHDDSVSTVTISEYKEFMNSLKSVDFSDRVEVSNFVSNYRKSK
Platelet DG rel = platelet dense granule release activity; human platelet-rich plasma, SFLLRN dense granule ATP release, luminescence; inhibition, %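 (compounds screened at 7.5 µM in platelet-rich plasma)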; 300,000 compounds, 0.22% hits;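 active = mean replicate score, as percent of positive control, at or above 50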
WT yeast gro inh = growth inhibition of WT yeast, mitochondrial fusion screen; mitochondrial fusion phenotypic screen, WT strain; inhibition, % at 10 µM; 190,000 compounds, 2.1% hits; in the data active = inhibition above about 58%; tested in S. cerevisiae
SKKanGAS inh = inhibitors of SKKanGAS S. pyogenes growth in kanamycin (SK-promoter or general growth effect); BacTiter-Glo, 6 h; inhibition, % at 7.5 µM; 300,000 compounds, 1.3% hits; AID 1662;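 active = mean replicate score, as percent of positive control median, at least 50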;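 note: strain carries kanamycin resistance gene driven by streptokinase promoter and grows in 40 µg/ml kanamycin; loss of luminescence reflects streptokinase promoter inhibition or plain growth inhibition; 0% = median of DMSO wells and 100% = positive control at its reference dose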
TPT1 inhibitor = blocks Candida albicans tRNA 2'-phosphotransferase; recombinant caTPT1, FP RNA substrate dephosphorylation; inhibition, % at 5 µM; 300,000 compounds, 0.81% hits;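 active = inhibition above the mean of all tested compounds plus 3 SD, set per screening campaign, cut at about 24% in these data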;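 note: plate controls were DMSO alone for no effect and ferristatin control at 100 nM for full effect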
TPT1 inh confirm = confirmation of Candida albicans TPT1 inhibitors. 2,400 compounds, 74% hits. inhibition, % at 5 µM. shares compounds with TPT1 inhibitor. recombinant caTPT1, fluorescence polarization, RNase T1 coupled. AID 2149;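 active = inhibition above the primary screen limit, the mean inhibition of all tested compounds plus 3 SD, cut at about 25% in these data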
RNase T1 counter = RNase T1 inhibition in TPT1 counter-screen | shares compounds with TPT1 inhibitor | RNase T1 cleavage, fluorescence polarization, 1536-well | inhibition, % at 5 µM | 2,400 compounds, 83% hits;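 active = inhibition above the solvent-only control well mean plus 3 SD, limit set per screening run, cut at about 23% in these data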;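 note: plate controls were DMSO wells with enzyme for no effect and wells without RNase T1 for full effect; inhibitors block cleavage so intact labeled substrate keeps polarization high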
Target sequence (P00651 whole entry, looked up): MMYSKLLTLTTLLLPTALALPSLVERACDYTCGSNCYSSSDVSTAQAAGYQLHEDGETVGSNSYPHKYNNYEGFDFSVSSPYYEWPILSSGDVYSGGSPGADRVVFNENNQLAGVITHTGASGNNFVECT
* hit, by the source's call; . = no result given. Compounds with a hit are over-represented: about 3.9% of the library has one in this group of screens.

SMILES	PHOSPHO1 block	Rtt109 Vps75	Platelet DG rel	WT yeast gro inh	SKKanGAS inh	TPT1 inhibitor	TPT1 inh confirm	RNase T1 counter
COc1cc(/C=C2\CC/C(=C\c3cc(OC)c(O)c(OC)c3)C2=O)cc(OC)c1O	11.1	9.3	.	-8.8	.	91.0*	95.0*	100.6*
CN(C)c1ccc(C(C(=O)NC2CCCC2)N(C(=O)c2csnn2)C2CC2)cc1 (centres undefined)	37.0	-15.8	0.4	.	8.2	-1.0	.	.
CN(C)c1ccc(NC(=O)CSc2nnc(-c3ccco3)c(-c3ccco3)n2)cc1	-28.4	20.2	-18.2	.	0.5	-8.8	.	.
Cc1nc2nc(CCNS(=O)(=O)c3ccc(Cl)cc3)cn2nc1C	27.3	5.0	1.5	.	1.1	1.5	.	.
O=C(O)c1ccccc1C(=O)c1cccc2c(Br)cccc12	.	-10.2	.	.	.	.	.	.
CC(=O)Nc1ccc(C(=O)CN2C(=O)NC3(CCCc4ccccc43)C2=O)c(F)c1 (centres undefined)	.	0.7	.	.	.	.	.	.
COc1cccc2c(=O)c(SC(F)(F)C(F)C(F)(F)F)c(C)[nH]c12 (centres undefined)	-1.6	13.9	-0.7	-4.9	1.5	4.3	.	.
CCOc1cc(/C=C2\N=C(SC(C)C(N)=O)N(c3ccc(OC(F)F)cc3)C2=O)ccc1O (centres undefined)	57.6	20.5	-4.5	.	25.8	100.8*	116.7*	112.8*
Nc1c(C(=O)N/N=C/c2cccnc2)oc2nc(-c3ccccc3)cc(-c3ccco3)c12	17.1	19.0	19.5	.	25.1	57.8*	100.4*	102.6*
CC1/C(=N/O)CC(c2ccccc2)NC1c1ccccc1 (centres undefined)	1.7	13.1	-0.5	25.5	-1.9	-0.2	.	.
CCN1C(=O)[C@H]2[C@H]3CN=C(SCc4ccc(C(=O)OC)cc4)N3[C@@](C)(C(=O)OC)[C@H]2C1=O	.	0.2	.	.	.	.	.	.
COc1cccc(-c2ccc(SCC(=O)NCCc3ccccc3)nn2)c1	-15.4	2.2	-4.1	18.9	-5.0	54.1*	2.9	5.8
C=CCOC(=O)C1=C(C)NC(SCC(=O)N(CC)CC)=C(C#N)C1c1ccccc1 (centres undefined)	33.7	12.7	2.9	14.9	3.5	-2.1	.	.
Cc1ccc(C(=O)N/C(=C\c2ccc(-c3ccc([N+](=O)[O-])cc3)o2)C(=O)NC2CCS(=O)(=O)C2)cc1 (centres undefined)	20.6	1.0	3.3	0.3	8.0	46.9*	58.1*	70.8*
CC(=O)Oc1ccc(Cl)cc1/C=C/c1ccc2ccccc2n1	-1.3	4.7	2.1	31.4	-6.9	1.1	.	.
CNC(=O)c1c(NC(=O)c2ccc(S(=O)(=O)N3CCCC3)cc2)sc2c1CCN(C(C)C)C2	38.3	.	-8.0	.	3.2	148.0*	153.1*	145.2*
Cc1ccc2nc3sc(C(=O)N4CCCc5ccccc54)c(N)c3cc2c1	7.0	3.9	1.7	26.1	25.0	37.6*	55.7*	64.4*
COc1cc(/C=N/n2c(-c3ccc4c(c3)NC(=O)CO4)csc2=Nc2cccc(C)c2)ccc1O	-1.5	1.8	-1.8	29.9	29.2	-0.6	.	.
Cc1nnc(SCC(=O)NNC(=O)c2ccccc2)n1N	.	-0.5	.	.	.	.	.	.
C[n+]1nc(Nc2cccc(F)c2)sc1-c1ccc(C(=O)O)cc1	15.8	.	.	.	.	.	.	.
CCCN(C(=O)COC(=O)COc1c(C)cccc1C)c1c(N)n(Cc2ccccc2)c(=O)[nH]c1=O	.	-1.8	8.3	.	19.7	-1.8	.	.
Cc1ccccc1-n1c(SCc2c(C)noc2C)nnc1-c1ccncc1	13.8	7.6	-2.4	-7.4	-11.4	32.5*	11.3	16.0
CN1CCS/C1=C/C=C1/SC(=S)N(Cc2ccccc2)C1=O	5.7	-2.1	3.3	-11.2	-4.3	171.0*	169.2*	156.7*
CC[C@@]1(C(=O)OC)N[C@H](CN(C)C(=O)C2CCCCC2)[C@@H]2C(=O)N(Cc3ccccc3)C(=O)[C@@H]21	.	-8.7	.	.	.	.	.	.
C=C1c2ccccc2NC(=O)N1c1ccc(C)cc1	6.4	3.0	26.4	1.0	-1.4	4.3	.	.
SMILES	PHOSPHO1 block	Rtt109 Vps75	Platelet DG rel	WT yeast gro inh	SKKanGAS inh	TPT1 inhibitor	TPT1 inh confirm	RNase T1 counter
COc1ccc(NC2=Nc3cccc4cccc2c34)cc1	-4.0	4.4	-14.2	12.7	-10.1	26.2*	37.2*	48.5*
O=C(Nc1ccccc1N1CCCC1)c1cccc(S(=O)(=O)N2CCOCC2)c1	.	3.3	-5.8	.	3.3	1.6	.	.
COC(=O)c1ccc(/C=C(\C#N)c2nc3ccccc3s2)cc1	37.9	3.9	11.2	83.8*	1.1	36.4*	20.7	29.4*
COc1cc(OC)cc(C(=O)NC(=S)N2CCCCCC2)c1	54.3	-4.4	0.6	42.7	35.2	43.3*	1.8	4.2
COC(=O)c1c(-c2cccnc2)csc1NC(=O)c1cc(C)on1	24.4	-12.7	-1.8	-15.4	2.2	44.0*	50.4*	65.6*
CCOc1ccc(N2C(=O)S/C(=C\c3ccc(O)c(OCC)c3)C2=O)cc1	11.9	-0.3	0.1	.	17.0	46.2*	58.0*	59.5*
O=[N+]([O-])c1cccc(-n2cccc2/C=N/Nc2nc(N3CCCCC3)nc(N3CCCCC3)n2)c1	-1.1	-2.9	-2.9	7.0	8.2	2.3	.	.
CCCOc1cc(N(CC)CC)ccc1/C=C(/C#N)c1nc2ccc(C)cc2[nH]1	59.1	7.8	-4.5	7.1	61.5*	184.2*	192.6*	171.1*
Oc1c(C=Nc2ccc(Cl)cn2)sc2ccccc12	6.1	7.1	34.8	.	-0.5	30.9*	38.6*	49.2*
CN(C)c1ccc(/C=C(/NC(=O)c2ccccc2)C(=O)NCCCn2ccnc2)cc1	-3.7	-0.7	10.7	.	-0.5	134.2*	155.1*	157.2*
CC(=O)O[C@H]1[C@@H](O)[C@H](O)[C@H](Oc2c(O)c(C)c3c4c2[C@@H](C)CC[C@@H]4[C@@H](C)C[C@H]3C=C(C)C)O[C@H]1C	.	2.4	.	.	.	.	.	.
O=C1NC(=S)S/C1=C\c1ccc(SCc2ccccc2)o1	-1.8	9.8	.	83.4*	.	47.2*	46.5*	64.8*
COc1cc(NC(=O)c2ccc(C)cc2C)ccc1NC(=O)c1cccs1	18.8	0.9	0.9	.	6.8	-3.1	.	.
CC(NC(=O)/C(=C/c1cccc([N+](=O)[O-])c1)NC(=O)c1ccco1)C(=O)O (centres undefined)	-14.7	1.7	-4.5	3.7	18.0	130.3*	3.3	8.3
O=C(O)c1coc2ccccc12	56.8	.	0.7	.	-3.5	-2.8	.	.
Cc1ccc(C(=O)N/C(=C\c2ccc(-c3cccc([N+](=O)[O-])c3)o2)C(=O)NC(C)(C)C)cc1	9.6	0.1	6.6	20.9	9.2	-0.1	.	.
S=c1[nH]nc(Cc2ccccc2)n1Cc1ccco1	25.3	-3.7	-0.7	-13.9	2.6	-5.0	.	.
CCN(CC)c1ccc(C=C(c2nnnn2-c2ccc(C)cc2)c2nnnn2-c2ccc(C)cc2)cc1	-9.0	.	-0.6	-4.7	-2.7	76.6*	72.7*	84.5*
COc1ccc(-n2c(C)cc(/C=C3\SC(=S)NC3=O)c2C)cc1	24.0	.	-7.7	-8.7	17.0	30.5*	24.5*	36.5*
